Records with an inconclusive call do not appear. Activity calls are given as the source filed them. The call rests on the fitted dose curve; in most records, active means well fitted activation curve with a large enough effect in the signal ratio in the repeat runs (not every such curve was filed as active); inconclusive means weak or mixed curves; inactive means flat fitted curve, though single readings scatter; the % refers to the signal ratio.
Assay: qHTS assay to identify small molecule agonists of H2AX (AID 1224845)
Details: CHO-K1 phospho-H2AX Ser139 HTRF, 3 h; series mostly up to 154 µM; activation (H2AX phosphorylation): at the top concentration
Excerpt: National Center for Advancing Translational Sciences [NCATS]
NIH Chemical Genomics Center [NCGC]
U.S. Environmental Protection Agency [EPA]
National Institutes of Environmental Health Sciences [NIEHS]
National Toxicology Program [NTP]
U.S. Food and Drug Administration [FDA]
HTRF phospho-H2AX (Ser139) assay (Cisbio Bioassays, US) enables the quantitative detection of the histone variant H2AX when phosphorylated on serine 139. When double-stranded DNA breaks, either by ionizing radiation or endogenous physiological processes, H2AX becomes phosphorylated at Ser139. This phospho-Ser139 serves as a sensitive biomarker for the detection of such breaks, localizing the site of DNA repair. So, HTRF phospho-H2AX Ser139 is a pertinent assay to study genome stability, the cell cycle, DNA repair, and it serves as a biomarker for cancer, and to understand aging. Wild type CHO-K1 cells were used to identify the inducers of Phospho-H2AX Ser 139 from the Tox21 10K compound collections.
Tox21 Assay Protocol Summary:
The CHO-K1 cells suspended in culture medium containing 10% FBS were dispensed at 1000 cells/ 3 ul/well in 1536-well white wall/solid bottom plates (Greiner Bio-One North America, NC) using a Multidrop Combi (Thermo Fisher Scientific Inc., Waltham, MA). After the assay plates were incubated at 37C overnight, 23 nl of compounds at 15 concentrations (from 5-48 columns) or positive control (from 1 to 4 columns) were transferred to the assay plates using a Pintool station (Wako, San Diego, CA) into each well resulting in a final DMSO concentration of 0.76%. After 3hr incubation at 37C, 1 uL/well Supplemented Lysis buffer (diluted 100 fold blocking reagent in lysis buffer) (HTRF Phospho-H2A.X (S139) Assay kit from Cisbio US Inc., Bedford, MA) was added using a Flying Reagent Dispenser (FRD) (Aurora Discovery, CA). After 10sec spin at 1000 rpm in a plate centrifuge, the assay plates were incubated at room temperature for 30 min. Then followed by the addition of 1 uL/well detection buffer (containing a mixture of two antibodies, one labeled with cryptate, Anti pH2AX (S139)-K and another labeled with d2, Anti H2AX-d2) using FRD. After incubation at room temperature for 24 hr, the time resolved fluorescence at excitation 320 nm and emissions at 665 nm and 620 nm was measured using an Envision plate reader (PerkinElmer, Waltham, MA).
In the case of `COc1cc(C(=O)NC2CCCNC2)cc(OC)c1OC` (stereo not given), the “activation (H2AX phosphorylation)” value is reported as 0.508% [at 70.9 µM] (inactive).
In the case of `COCCCOc1cc(C[C@@H](C[C@H](N)[C@@H](O)C[C@H](C(=O)NCC(C)(C)C(N)=O)C(C)C)C(C)C)ccc1OC`, the “activation (H2AX phosphorylation)” value is reported as -0.478% [at 70.9 µM] (inactive).
With `CN(C)CCC[C@@]1(c2ccc(F)cc2)OCc2cc(C#N)ccc21` the “activation (H2AX phosphorylation)” value was -3.91% [at 70.9 µM] (inactive).
In the case of `CC1(C)CC(N)CC(C)(C)N1`, the “activation (H2AX phosphorylation)” value is reported as 0.257% (inactive).
With `O=S(=O)(O)c1ccc(Cl)cc1` the “activation (H2AX phosphorylation)” value was -0.588% (inactive).
In the case of `COc1ccc(Cl)cc1C`, the “activation (H2AX phosphorylation)” value is reported as -0.388% (inactive).
For `CCCC(=O)OC`, the “activation (H2AX phosphorylation)” value was 1.91% (inactive).
In the case of `C=CC(C)(CCC=C(C)C)OC(=O)C(C)C` (stereo not given), the “activation (H2AX phosphorylation)” value is reported as 2.36% (inactive).
With `CC(=O)Nc1ccc(S(=O)(=O)Nc2cc(C)on2)cc1` the “activation (H2AX phosphorylation)” value was -0.984% [at 70.9 µM] (inactive).
For `CC(C)OCCO`, the “activation (H2AX phosphorylation)” value was -2.16% (inactive).
With `CCOCCOCCOC(C)=O` the “activation (H2AX phosphorylation)” value was -0.364% (inactive).
With `COCc1nnc(-c2ccc[n+]([O-])c2)n1-c1c(Cl)c(Cl)cc2[nH]c(=O)c(=O)[nH]c12` the “activation (H2AX phosphorylation)” value was 1% (inactive).
With `CCN(CC)CC(=O)Oc1ccc(NC(C)=O)cc1` the “activation (H2AX phosphorylation)” value was 0.0171% [at 70.9 µM] (inactive).
With `CC(C)(C)C(=O)CC(=O)C(C)(C)C` the “activation (H2AX phosphorylation)” value was -1.61% (inactive).
In the case of `COc1ccc2cc(CCC(C)=O)ccc2c1`, the “activation (H2AX phosphorylation)” value is reported as -0.94% [at 70.9 µM] (inactive).
With `CN(C)CCc1c[nH]c2ccc(C[C@H]3COC(=O)N3)cc12` the “activation (H2AX phosphorylation)” value was 0.669% [at 70.9 µM] (inactive).
For `O=C(CCBr)N1CCN(C(=O)CCBr)CC1`, the “activation (H2AX phosphorylation)” value was 0.228% [at 70.9 µM] (inactive).
For `Cc1nnc(C(=O)NC(C)(C)c2nc(C(=O)NCc3ccc(F)cc3)c(O)c(=O)n2C)o1`, the “activation (H2AX phosphorylation)” value was 0.645% [at 70.9 µM] (inactive).
With `O=C1CC2(CCCC2)CC(=O)N1CCNCC1COc2ccccc2O1` (stereo not given) the “activation (H2AX phosphorylation)” value was -0.254% [at 70.9 µM] (inactive).
For `CC(C)(C)OC(=O)c1ccccc1C(=O)O`, the “activation (H2AX phosphorylation)” value was -0.842% (inactive).
In the case of `CC(C)=CCC/C(C)=C\C#N`, the “activation (H2AX phosphorylation)” value is reported as -3.79% (inactive).
For `CCCCCCC(O)CO` (stereo not given), the “activation (H2AX phosphorylation)” value was 0.716% (inactive).
In the case of `CC(O)CCCCn1c(=O)c2c(ncn2C)n(C)c1=O` (stereo not given), the “activation (H2AX phosphorylation)” value is reported as -0.421% [at 70.9 µM] (inactive).
For `Cc1ccc(S(=O)(=O)NC(=O)NN2CC3CCCC3C2)cc1` (stereo not given), the “activation (H2AX phosphorylation)” value was -2.68% [at 70.9 µM] (inactive).
For `CCOC(=O)CC(C(C)=O)C(C)=O`, the “activation (H2AX phosphorylation)” value was 0.614% (inactive).
With `CCC(C)SSC(C)CC` (stereo not given) the “activation (H2AX phosphorylation)” value was -2.64% (inactive).
In the case of `C=CCCCCCCCCOC(C)=O`, the “activation (H2AX phosphorylation)” value is reported as -1.41% (inactive).
For `O=Cc1ccc(C(=O)O)cc1`, the “activation (H2AX phosphorylation)” value was 1.6% (inactive).
With `COC(=O)C(c1ccccc1Cl)N1CCc2sccc2C1` (stereo not given) the “activation (H2AX phosphorylation)” value was -1.72% [at 70.9 µM] (inactive).
For `CC(C)(C)OC=O`, the “activation (H2AX phosphorylation)” value was 0.161% (inactive).
In the case of `Cc1ccc(Br)cc1`, the “activation (H2AX phosphorylation)” value is reported as -1.18% (inactive).
With `CC1(C)S[C@@H]2[C@H](NC(=O)Cc3ccccc3)C(=O)N2[C@H]1C(=O)O` (tested in a mixture with another compound) the “activation (H2AX phosphorylation)” value was 0.0194% [at 70.9 µM] (inactive).
For `COC(=O)c1ccccc1Cl`, the “activation (H2AX phosphorylation)” value was -1.98% (inactive).
For `CCN1CCN(C(=O)N[C@@H](C(=O)N[C@@H]2C(=O)N3C(C(=O)O)=C(CSc4nnnn4C)CS[C@H]23)c2ccc(O)cc2)C(=O)C1=O`, the “activation (H2AX phosphorylation)” value was -0.385% [at 70.9 µM] (inactive).
In the case of `CCNC(=O)C(C)OC(=O)Nc1ccccc1` (stereo not given), the “activation (H2AX phosphorylation)” value is reported as 0.993% (inactive).
With `CCCCCCCCCCCBr` the “activation (H2AX phosphorylation)” value was -3.14% [at 70.9 µM] (inactive).
In the case of `CC(C)(C)NCC(O)COc1cccc2c1CCC(=O)N2` (stereo not given), the “activation (H2AX phosphorylation)” value is reported as 0.424% [at 70.9 µM] (inactive).
In the case of `COC(=O)c1c(C)cc(O)c(C)c1O`, the “activation (H2AX phosphorylation)” value is reported as -1.3% (inactive).
With `Nc1ccc(C(=O)NCC(=O)O)cc1` the “activation (H2AX phosphorylation)” value was -3.31% [at 70.9 µM] (inactive).
For `CC(C)CC(O)Cc1ccccc1` (stereo not given), the “activation (H2AX phosphorylation)” value was -3.23% (inactive).

Reference: PubChem BioAssay (Tox21)
On the % scale 0 is the no-effect control and ±100 the full control effect.
